Compound activity deposited in PubChem BioAssay by The Scripps Research Institute Molecular Screening Center.
Only some compounds are listed: those with a hit (about 1.1% of all), similar ones and a draw of the others.
HTR5A inv ctr – HTR5A inverse agonists in luminescence cell assay, primary screen, counter-screen for OPRM1-OPRD1 heterodimer inverse agonist project, full-deck HTS. inhibition, % at 9.3 µM. AID 504634, 2011. 340,000 compounds, 0.083% hits. HTR5A cell line, inverse agonism; in the data active means inhibition mostly above about 23%, no sharp cut-off; inactive means mostly below about 18%
Target sequence (P47898 whole entry, looked up): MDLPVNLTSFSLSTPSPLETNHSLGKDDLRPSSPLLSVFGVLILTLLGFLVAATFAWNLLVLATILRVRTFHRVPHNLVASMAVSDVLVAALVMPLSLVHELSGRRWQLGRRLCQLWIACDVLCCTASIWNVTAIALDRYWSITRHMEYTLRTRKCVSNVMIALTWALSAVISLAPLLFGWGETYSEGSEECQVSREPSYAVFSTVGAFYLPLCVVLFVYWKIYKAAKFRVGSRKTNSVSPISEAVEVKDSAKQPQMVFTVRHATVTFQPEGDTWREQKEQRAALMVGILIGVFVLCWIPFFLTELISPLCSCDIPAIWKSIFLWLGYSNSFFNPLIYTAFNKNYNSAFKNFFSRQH
HTR5A ag ctr – HTR5A agonists in luminescence cell assay, primary screen, counter-screen for OPRM1-OPRD1 heterodimer agonist project, full-deck HTS | cell-based | activation, % at 9.3 µM | 340,000 compounds, 0.61% hits | AID 504692, 2011; in the data active means activation mostly above about 9.5%, no sharp cut-off; inactive means mostly below about 7.6%
OPRM1-OPRD1 ag – agonists of OPRM1-OPRD1 heterodimerization, primary screen, cell-based, luminescence | activation, % at 9.3 µM | 340,000 compounds, 0.3% hits | cells | AID 504326, 2011 | Mu-type opioid receptor (Homo sapiens) + Delta-type opioid receptor (Homo sapiens), …; in the data active means activation above about 18%
MOR-DOR inv ag – inverse agonists of MOR-DOR heterodimerization, primary screen, cell-based, luminescence | AID 504357, 2011 | cell-based MOR-DOR heterodimer luminescence, inverse agonism | 340,000 compounds, 0.21% hits | inhibition, % at 9.3 µM; in the data active means inhibition above about 22%, passing the limit was not always enough
A number is an active result; - = inactive.

SMILES	HTR5A inv ctr	HTR5A ag ctr	OPRM1-OPRD1 ag	MOR-DOR inv ag
Cc1noc(C)c1C(=O)OCC(=O)NCc1ccccc1	-	-	-	-
C/C=C(\C)CN1CCC(n2nccc2NC(=O)CCCc2ccccc2)CC1	-	12	-	-
CCOC(=O)CC/C(=N\NC(N)=O)c1ccc(OC)c(Cl)c1	-	-	-	-
O=C(CCl)N=c1sccn1Cc1ccccc1Cl	-	85.0	66.2	-
CCN(CC)S(=O)(=O)c1ccc2[nH]c(=O)[nH]c2c1	-	9.5	-	-
O=C(CN(C1CCCCC1)S(=O)(=O)c1ccc(Cl)cc1)NCc1cccnc1	-	13	-	-
CCCc1cc(=O)[nH]c(SCC(=O)Nc2ccc(N3CCCCC3)cc2)n1	-	-	-	-
CC(NC(=O)c1ccc(F)cc1)c1ccccc1 (stereo not given)	-	10.0	-	-
COc1cccc(CNC(=O)CCS(=O)(=O)c2cccc3nonc23)c1	-	13.5	-	-
COc1ccc(C)cc1-n1c(SCC(=O)NCC2CCCO2)nc2c([nH]c3ccccc32)c1=O (stereo not given)	-	-	-	-
Cc1ccc2c(c1)c1c3n2CCCNC3CCC1 (stereo not given)	-	10.4	-	-
COc1ccc(CN2CCN(C(=O)C3CCN(C(=O)Nc4ccccc4)CC3)CC2)cc1OC	-	-	-	-
COc1ccc(C2C(C#N)=C(N)Oc3c2c(C)nn3-c2ccccc2)cc1Cn1nc(C)c([N+](=O)[O-])c1C (stereo not given)	-	13.7	-	-
O=C(CCc1n[nH]c(=O)[nH]c1=O)Nc1cccc([N+](=O)[O-])c1	-	-	-	-
COc1cccc(C(=O)N2CCN(Cc3ccccc3Br)CC2)c1	-	-	-	-
O=C(O)C1C2CCC(C2)C1C(=O)NCCc1ccccc1 (stereo not given)	-	9.4	-	-
O=C(Nc1ccc(Cl)cc1)/C(=C/c1cccc(O)c1)c1nc2ccccc2s1	-	11.3	-	-
CN(Cc1ccccc1)S(=O)(=O)c1ccc2c(c1)CCC(=O)N2	-	-	-	-
CCOC(=O)c1c(C)sc2c1N(C(=O)CCl)c1cc(Cl)ccc1S2	-	18.9	35.6	-
Cc1ccc(C(=O)O)cc1NC(=S)NC(=O)c1ccc(-c2ccc(Cl)cc2)o1	-	12	-	-
CC(C)NCC(O)COc1ccc(Br)cc1 (stereo not given)	-	12.4	-	-
COC(=O)c1cccc(NC(=O)CCNC(=O)c2ccco2)c1	-	13	-	-
CN(CCOc1ccc(Cl)cc1)C(=O)c1cccc(S(=O)(=O)N2CCN(c3ccccc3)CC2)c1	-	-	-	-
CCOCCCN(C(=O)c1snc(C(N)=O)c1N)C(C(=O)NC1CCCC1)c1ccc(O)cc1 (stereo not given)	-	-	-	-
Cc1nc2ccc(NS(=O)(=O)c3cccc([N+](=O)[O-])c3)cc2s1	-	9.0	-	-
SMILES	HTR5A inv ctr	HTR5A ag ctr	OPRM1-OPRD1 ag	MOR-DOR inv ag
O=C(N=Nc1c(O)[nH]c2ccc([N+](=O)[O-])cc12)c1ccccc1[N+](=O)[O-]	-	-	-	-
OC(c1cc(-c2ccc(Cl)cc2)nc2ccccc12)C1CCCCN1 (stereo not given)	-	-	-	-
COc1ccccc1NC(=O)CN1CC(=O)Nc2ccccc21	-	-	-	-
CCc1ccc(N(CC(=O)NCc2ccc(F)cc2)C(=O)c2csnn2)cc1	-	9.4	-	-
Cn1c(/C=C/c2ccc(Cl)cc2)nc2ccccc2c1=O	-	9.8	-	-
FC(F)(F)C(Oc1nc(Nc2ccc(Cl)cc2)nc(N2CCOCC2)n1)C(F)(F)F	-	-	-	-
COc1ccc2nc(N/C(N)=N/S(C)(=O)=O)nc(C)c2c1	-	-	-	-
c1ccc2c(c1)nc(N1CCCCC1)c1ccccc12	-	-	-	-
CCOC(=O)c1cnn(-c2ccccc2)c1NC(=O)CN1CCOCC1	-	13.5	-	-
Cc1ccc(OCc2cc(C(=O)N3CCN(C)C[C@@H]3c3ccccc3)no2)cc1C	-	-	-	-
COc1cccc(N2CCN(Cc3nc(N)nc(Nc4ccccc4OC)n3)CC2)c1	-	14.1	-	-
CC1(C(=O)NC(=S)NNC(=O)c2ccncc2)CCCCC1	32.0	-	-	35.9
CC(NC(=O)c1ccco1)C(=O)N1CCN(c2cccc(C(F)(F)F)c2)CC1 (stereo not given)	-	-	-	-
COC(=O)c1c(C)[nH]c(C(=O)OCC(=O)c2c(N)n(CC(C)C)c(=O)n(C)c2=O)c1C	-	-	-	-
Oc1[nH]c2ccccc2c1N=Nc1ccccc1	-	-	-	-
O=C(NCc1nnc(SCC(=O)N2CCCCCC2)o1)c1ccco1	-	11.3	-	-
O=C(O)CCc1ccc(-c2ccccc2)n1Cc1ccco1	-	9.7	-	-
CN(C1CCS(=O)(=O)C1)S(=O)(=O)c1ccccc1[N+](=O)[O-] (stereo not given)	-	11.1	-	-
COc1cc(C2c3cc4c(cc3OC(NCCc3ccccc3)C2C)OCO4)cc(OC)c1OC (stereo not given)	-	11.4	-	-
Cc1cc(C)c(S(=O)(=O)/N=C2/C=C(Sc3ncn[nH]3)C(=O)c3ccccc32)cc1C	-	-	20	-
O=C(COC(=O)c1ccncc1)Nc1ccccc1	-	11.8	-	-
O=C(Nc1ccc(C(=O)O)cc1)Nc1ccc(F)cc1F	-	-	-	-
O=C(NCC(=O)N1CCN(c2ncccn2)CC1)c1ccc(F)cc1	-	-	-	-
COC(=O)C1=C(C)N(CC2CC2)C(=NCc2cccc(C(F)(F)F)c2)N[C@H]1c1ccccc1	-	-	-	-
Cc1cccc(NC(=O)N2CCCC(CNC(=O)c3ccccc3Cl)C2)c1C (stereo not given)	-	-	-	-
SMILES	HTR5A inv ctr	HTR5A ag ctr	OPRM1-OPRD1 ag	MOR-DOR inv ag
Cc1ccc(S(=O)(=O)CCc2ccccn2)cc1	-	-	-	-
CC1=CC2C(C(O)CC3(C)C2CC(C)C32OCOC23COCO3)C2(C)C/C(=C\O)C(=O)C=C12 (stereo not given)	-	31.3	25.6	-
C/C(=N\Nc1nc2ccccc2[nH]1)c1ccccn1	-	-	-	61.2
O=C(CCl)N=c1sccn1Cc1cccc2ccccc12	-	72.6	73.7	-
O=C(O[C@@H]1OC2COC(=O)c3cc(O)c(O)c(O)c3-c3c(cc(O)c(O)c3O)C(=O)O[C@@H]([C@H]1O)[C@@H]2O)c1cc(O)c(O)c(O)c1	-	-	-	-
O=C1C(Cc2ccccc2)Nc2ncnc(N3CCN(c4ccccc4)CC3)c2N1Cc1ccc(Cl)cc1 (stereo not given)	52.8	-	-	57.2
Cc1cc(C)c(C)c(S(=O)(=O)Nc2ccccc2N2CCOCC2)c1C	-	-	-	-
Cc1nc(-c2ccc(C(=O)Nc3ccc(F)cc3)cc2)cs1	-	13.0	-	-
CO[C@@]12[C@@H]3N[C@@H]3CN1C1=C(C(=O)C(N)=C(C)C1=O)[C@@H]2COC(N)=O	-	-	-	-
O=C(Nc1ccc(F)cc1)C(NC1CCCCC1)c1ccccc1 (stereo not given)	-	-	-	-
